Measured values: PubChem BioAssay (Tox21)
Records with an inconclusive call do not appear. Where a structure was tested more than once in an assay, its records may differ in their call. Active and inactive are the calls of the source. Calls follow the shape of the full dose curve.

Assays:
[1] = target: Acetylcholinesterase (Homo sapiens) (UniProt P22303); test: Acetylcholinesterase (AChE) small molecule antagonists: colormetric cell-based qHTS assay (AID 1347395); also: nearly all actives have a fitted effect of over 30% in size; also: potency is read from the fitted curve at half-maximal effect
How it was run: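 Colorimetric read-out: DTNB detects thiocholine released when cellular AChE in SH-SY5Y cells hydrolyses acetylthiocholine. Cells attached overnight, received compound for 30 min at 37 C, then substrate mix for 90 min at 37 C.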

[2] = target: Acetylcholinesterase (Homo sapiens) (UniProt P22303); test: Acetylcholinesterase (AChE) small molecule antagonists: enzyme-based qHTS assay (AID 1347397); conditions: Potency: AChE enzyme activity inhibition; outcome: AChE enzyme activity inhibition; also: nearly all actives have a fitted effect of over 55% in size
How it was run: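 Recombinant human AChE, dispensed at 50 mU/mL, was preincubated with Tox21 10K compounds or DMSO vehicle for 30 min at room temperature. DTNB plus acetylthiocholine was then added, and thiocholine was measured colorimetrically after a further 10 min.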

[3] = target: Acetylcholinesterase (Homo sapiens) (UniProt P22303); test: Acetylcholinesterase (AChE) small molecule antagonists: fluorescence cell-based qHTS assay (AID 1347398); conditions: Potency: AChE activity; outcome: AChE activity; also: nearly all actives have a fitted effect of over 50% in size; also: potency is read from the fitted curve at half-maximal effect
How it was run: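 Human SH-SY5Y cells were plated overnight at 37 C, exposed to compound for 30 min at 37 C, 5% CO2, then given acetylthiocholine plus Thiolite Green for 40 min at room temperature; thiocholine fluorescence (Ex/Em 490/520 nm) reports endogenous AChE activity.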

[4] = target: Acetylcholinesterase (Homo sapiens) (UniProt P22303); test: Acetylcholinesterase (AChE) small molecule antagonists: enzyme-based qHTS assay with human liver microsomes (AID 1347399); conditions: Potency: qHTS inhibition; outcome: qHTS inhibition; also: nearly all actives have a fitted effect of over 60% in size
How it was run: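 Recombinant human AChE (50 mU/mL in the enzyme mix) and human liver microsomes (0.25 mg/mL final) were preincubated with compound and NADPH (0.25 mg/mL final) for 30 min at 37 C. Acetylthiocholine/DTNB was then added; thiocholine was read colorimetrically after 10 min at room temperature.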
% is scaled to controls: 0 for no effect and ±100 for the full control effect.

Acetylcholinesterase (Homo sapiens), sequence (P22303 whole entry, looked up): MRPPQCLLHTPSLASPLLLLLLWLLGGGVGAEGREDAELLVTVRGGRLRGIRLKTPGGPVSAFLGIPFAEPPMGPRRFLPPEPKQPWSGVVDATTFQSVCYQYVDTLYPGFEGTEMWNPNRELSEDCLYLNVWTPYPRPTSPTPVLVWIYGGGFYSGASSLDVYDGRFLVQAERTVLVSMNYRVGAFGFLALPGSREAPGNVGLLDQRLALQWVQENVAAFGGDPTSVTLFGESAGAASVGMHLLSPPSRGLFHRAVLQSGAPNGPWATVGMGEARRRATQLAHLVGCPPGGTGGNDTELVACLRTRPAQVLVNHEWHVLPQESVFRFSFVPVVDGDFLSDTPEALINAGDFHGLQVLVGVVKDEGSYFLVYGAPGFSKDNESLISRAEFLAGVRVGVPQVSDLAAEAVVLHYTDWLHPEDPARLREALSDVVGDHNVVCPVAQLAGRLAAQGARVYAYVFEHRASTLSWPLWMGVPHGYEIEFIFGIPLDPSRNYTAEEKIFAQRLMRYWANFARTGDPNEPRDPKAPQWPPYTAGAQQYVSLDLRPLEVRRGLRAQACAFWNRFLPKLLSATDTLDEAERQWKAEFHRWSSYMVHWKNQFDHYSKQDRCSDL

CC(C)(Oc1ccc(C2CC2(Cl)Cl)cc1)C(=O)O (stereo not given)
inactive: Potency [1] | Potency [2] | Potency [3] | Potency [4]

Nc1ccc2cc(S(=O)(=O)O)cc(O)c2c1N=Nc1ccccc1C(F)(F)F
inactive: Potency [1] | Potency [2] | Potency [3] | Potency [4]

CC(O)C#CC(C)O (stereo not given)
inactive: Potency [1] | Potency [2] | Potency [3] | Potency [4]

COc1cc(CNC(=O)CCCC/C=C/C(C)C)ccc1O
inactive: Potency [1] | Potency [2] | Potency [3] | Potency [4]

CCCCCCCCCCCC
inactive: Potency [1] | Potency [2] | Potency [3] | Potency [4]

COC(=O)CCCCC(CCSS/C(CCO)=C(\C)N(C=O)Cc1cnc(C)nc1N)SC(C)=O (stereo not given)
inactive: Potency [1] | Potency [2] | Potency [3] | Potency [4]

CCO/C=C1\N=C(c2ccccc2)OC1=O
inactive: Potency [1] | Potency [2] | Potency [3] | Potency [4]

Nc1ccc(O)c([N+](=O)[O-])c1
inactive: Potency [1] | Potency [2] | Potency [3] | Potency [4]

CCCCCCN
inactive: Potency [1] | Potency [2] | Potency [3] | Potency [4]

CCCCCCCCCCl
inactive: Potency [1] | Potency [2] | Potency [3] | Potency [4]

CCCCC1CCC(O)CC1 (stereo not given)
inactive: Potency [1] | Potency [2] | Potency [3] | Potency [4]

CCc1ccc(Br)cc1
inactive: Potency [1] | Potency [2] | Potency [3] | Potency [4]

Clc1ccccn1
inactive: Potency [1] | Potency [2] | Potency [3] | Potency [4]

On1nnc2ccccc21
inactive: Potency [1] | Potency [2] | Potency [3] | Potency [4]

COC(=O)CCC(=O)OC
inactive: Potency [1] | Potency [2] | Potency [3] | Potency [4]

O=C(Cl)c1c(Cl)cccc1Cl
inactive: Potency [2] | Potency [4]
active: Potency [1] 64 µM | Potency [3] 40.4 µM

CC(C)CC(C)O (stereo not given)
inactive: Potency [1] | Potency [2] | Potency [3] | Potency [4]

O=[N+]([O-])c1cccc(S(=O)(=O)O)c1
inactive: Potency [1] | Potency [2] | Potency [3] | Potency [4]

c1ccc2n[nH]nc2c1
inactive: Potency [1] | Potency [2] | Potency [3] | Potency [4]

BrCCOc1ccccc1
inactive: Potency [1] | Potency [2] | Potency [3] | Potency [4]

C=CC(=O)OCC(CO)(COC(=O)C=C)COC(=O)C=C
inactive: Potency [1] | Potency [2] | Potency [3] | Potency [4]

c1ccc2c(c1)CCc1ccccc1N2
inactive: Potency [1] | Potency [2] | Potency [3] | Potency [4]

Cc1ccccc1C=O
inactive: Potency [1] | Potency [2] | Potency [3] | Potency [4]

CCC(C)(C)c1cc(O)c(C(C)(C)CC)cc1O
inactive: Potency [1] | Potency [2] | Potency [3] | Potency [4]

CCC(C)(O)CCC=C(C)C (stereo not given)
inactive: Potency [1] | Potency [2] | Potency [3] | Potency [4]

COC[C@H](c1ccc(C(F)(F)F)cc1)N1CCN(C2(C)CCN(C(=O)c3c(C)ncnc3C)CC2)C[C@H]1C
inactive: Potency [1] | Potency [2] | Potency [3] | Potency [4]

CCCCC(=O)O[C@]1(C(=O)CO)[C@@H](C)C[C@H]2[C@@H]3CCC4=CC(=O)C=C[C@]4(C)[C@@]3(F)[C@@H](O)C[C@@]21C
inactive: Potency [1] | Potency [2] | Potency [3] | Potency [4]

O=C(Nc1ncc([N+](=O)[O-])s1)c1cccs1
inactive: Potency [1] | Potency [2] | Potency [3] | Potency [4]

CCCCN(CCCC)CCC(O)c1cc2c(Cl)cc(Cl)cc2c2cc(C(F)(F)F)ccc12 (stereo not given)
inactive: Potency [1] | Potency [2] | Potency [3] | Potency [4]

Clc1cccc(C(c2ccc3nc[nH]c3c2)n2ccnc2)c1 (stereo not given)
inactive: Potency [1] | Potency [2] | Potency [3] | Potency [4]

C1N2CN3CN1CN(C2)C3
inactive: Potency [1] | Potency [2] | Potency [3] | Potency [4]

CN(C)c1ccc(N=NS(=O)(=O)O)cc1
inactive: Potency [1] | Potency [2] | Potency [3] | Potency [4]

CCOC(=O)c1ccc(I)cc1
inactive: Potency [1] | Potency [2] | Potency [3] | Potency [4]

O=C(c1ccccc1)c1ccccc1O
inactive: Potency [1] | Potency [2] | Potency [3] | Potency [4]

N#Cc1ccccc1O
inactive: Potency [1] | Potency [2] | Potency [3] | Potency [4]

NC(=O)N(O)[C@@H]1C=C[C@H](Oc2cccc(Oc3ccc(F)cc3)c2)C1
inactive: Potency [1] | Potency [2] | Potency [3] | Potency [4]

COC(=O)NN
inactive: Potency [1] | Potency [2] | Potency [3] | Potency [4]

COC(=O)/C=C(\C)CCC=C(C)C
inactive: Potency [1] | Potency [2] | Potency [3] | Potency [4]

c1cnccn1
inactive: Potency [1] | Potency [2] | Potency [3] | Potency [4]

CN1C(=O)CC(C)(c2ccccc2)C1=O (stereo not given)
inactive: Potency [1] | Potency [2] | Potency [3] | Potency [4]

CC(C)C(=O)C(C)C
inactive: Potency [1] | Potency [2] | Potency [3] | Potency [4]

C=Cc1ccc(O)c(OC)c1
inactive: Potency [1] | Potency [2] | Potency [3] | Potency [4]

Nc1cc(Cl)c(N)c(Cl)c1
55.9 µM (active) and inactive: Potency [3]
inactive: Potency [2] | Potency [4]
79 µM (active) and inactive: Potency [1]

OC[C@H]1O[C@@](CO)(O[C@H]2O[C@H](CO)[C@@H](O)[C@H](O)[C@H]2O)[C@@H](O)[C@@H]1O
inactive: Potency [1] | Potency [2] | Potency [3] | Potency [4]

c1ccc2cc(Nc3ccc(Nc4ccc5ccccc5c4)cc3)ccc2c1
inactive: Potency [1] | Potency [2] | Potency [3] | Potency [4]

OCCOc1ccc(OCCO)cc1
inactive: Potency [1] | Potency [2] | Potency [3] | Potency [4]

CCn1cc(C(=O)O)c(=O)c2cc(F)c(N3CCNCC3)cc21
inactive: Potency [1] | Potency [2] | Potency [3] | Potency [4]

CC1(C)CC(O)CC(C)(C)N1
inactive: Potency [1] | Potency [2] | Potency [3] | Potency [4]

CCCOC(=O)c1ccc(C(=O)OCCC)nc1
inactive: Potency [1] | Potency [2] | Potency [3] | Potency [4]

COC(=O)c1ccccc1C(=O)O
inactive: Potency [1] | Potency [2] | Potency [3] | Potency [4]

NC(=O)c1nc(-c2cccc(-c3cc(F)ccc3OCC(F)(F)C(F)(F)F)c2)n[nH]1
inactive: Potency [1] | Potency [2] | Potency [3] | Potency [4]

Oc1ccc2c(c1)OC[C@@H](N1CCC(O)(c3ccc(F)cc3)CC1)[C@H]2O
inactive: Potency [1] | Potency [2] | Potency [3] | Potency [4]

CN(C)c1cccc(O)c1
inactive: Potency [1] | Potency [2] | Potency [3] | Potency [4]

CC1CCC(C(C)CS)CC1S (stereo not given)
inactive: Potency [1] | Potency [2] | Potency [3] | Potency [4]

CC(O)CC(C)(C)O (stereo not given)
inactive: Potency [1] | Potency [2] | Potency [3] | Potency [4]

[O]=[Bi]
inactive: activity, negative = inhibition [1] 1.07% [at 10.5 µM] | activity change, negative = inhibition [2] 2.59% [at 10.5 µM] | activity change, negative = inhibition [3] 3.63% [at 10.5 µM] | activity change, negative = inhibition [4] -4.69% [at 10.5 µM]

CN[C@@H]1[C@H](O)[C@H](NC)[C@H]2O[C@@]3(O)C(=O)C[C@@H](C)O[C@H]3O[C@@H]2[C@H]1O
inactive: Potency [1] | Potency [2] | Potency [3] | Potency [4]

O=C(O)c1ccc([N+](=O)[O-])cc1
inactive: Potency [1] | Potency [2] | Potency [3] | Potency [4]

CCCCCCCC/C=C\CCCCCCCC(N)=O
inactive: Potency [1] | Potency [2] | Potency [3] | Potency [4]

CCC(C)c1nccnc1OC (stereo not given)
inactive: Potency [1] | Potency [2] | Potency [3] | Potency [4]
